In PubChem BioAssay AID1508600 (Functional Genomics Laboratory (NCATS/FGL), 2020):
The campaign covered roughly 53,000 sequences. About 3,700 (7%) were called active.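 The calls were made as follows: active = gene knockdowns whose robust z-score for IL-1 alpha signal is at least 2 or at most -2, so actives lie on both sides; inactive = the rest.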 Only a selection was taken, and actives are over-represented in it overall.

assay: Components of the Cytosolic LPS Sensing Pathway: Gene Identification via Genome-wide siRNA Screen; conditions: RAW264.7 macrophages, IL-1a HTRF, actives lie on both sides, screened at 100 nM (by protocol), cells primed 5 h with Pam3CSK4 first;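 also: robust z of the log signal after scaling to non-targeting control siRNA wells of the plate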
Procedure, shortened: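 IL-1a HTRF of supernatants after 24 hour LipidA transfection of Pam3CSK4-primed (5 hours) RAW264.7 cells, 48h post-siRNA transfection (100 nM). Scores: percent of plate negative-control median, then log-based robust z-score.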

z-score, inactive:
ACAAGAUUGGGAUCAUCUATT against Rpl23a 0.521
GCUUUCCUAGACAAUCUAUTT against Arhgap19 0.0654
GCUGGAAUGCAAGGGCUUCTT against Gchfr 1.45
GGGCAUCAGCUAUUAAAGATT against Tpmt 0.488
GGAGACAGAAUUCAAAACUTT against P2ry1 0.0725
GGCAUUUGUAAUUCCAGUUTT against Spata33 0.456
GCACAGUAACCUAAAAUACTT against Tanc2 -1.48
GGUCAGCGUGGAGUCAAUATT against Fam184b -1.92
GUGUCAUUUCCCGGGACAUTT against Atp5g1 1.64
GCCAUUAAAGGUAACACUGTT against Tmbim7 0.0423
GGCAUGAGACAAGCUAGUCTT against Mrgpre -0.463
GGUGCUUAUAUUGCUUCCCTT against Psmb5 -0.147
CCCACAGGGAUUUAUUUAUTT against Slc37a1 -0.362
GCGCGCAGUGAACGAAAAATT against Mycn 1.14
GGAGCUGUUUCCAGUUCAGTT against Tomm40 -1.12
GCUACGCUUCCUUAUUUGCTT against Tubgcp3 0.525
CCAUCUAUCAACUUCUACATT against Sat1 -0.34
CCCGAGAAUACACCAUCAATT against Rpl31 0.347
CCUAUGCUUUUUUGUAAGATT against Il13ra2 0.126
GCACUUCAAUCCAGUGUCUTT against Pdgfd -1.27
GGUGGUCUACAGAAAAUUCTT against Ncf1 -0.908
GGCUUCUUCAGAUCCUAAATT against Olfr554 -0.615
GGAACUCAGUCAGGACCAATT against Hnf4aos 0.954
GGAGUUUAUGAGGAACUCGTT against Zwint -0.0598
GGGUUCACGAAAGAGUAAATT against Clcn5 -1.21
GGAAAAAGAGCUUUUGGUCTT against Piwil2 0.528
GCUCAUUGGGAUCAUUGGUTT against Fancd2 1.45
GGCAGAAUAUACUUGCCCUTT against Uevld -0.156
GGAACACCAUGAAGAAGACTT against Gabarap -0.147
GCUUUACCUCCUAUUAAUATT against Rgs9bp -0.91
GGUUGUUUGACCAACAGCUTT against Inpp5d -1.51
GGAACAAGGCUUUUUCCACTT against Olfr481 0.566
CCAACGCGCACGGCCGCGCTT against Tmem158 -0.359
GCGUGCAGCCCUCAAUGAATT against Ppp2r5b 0.84
GGUCAACUAGCAGAAACCATT against Adgrv1 -1.84
GCAGCCUUCGUGAGUCUGUTT against Asb1 -0.666
CGGACACACUUUGUUAUUATT against 4833420G17Rik 0.198
UUAAGGAAAUGUUCUGUUCTT against Olfr426 0.797
GUCUUCUCUGCCUGUCUGATT against Lce3c -0.0986
GGUUCUUGGUUUACAUAAGTT against Slc39a12 -1.23
GGUUAGCCUACUCUCUAAUTT against Tomm22 0.501
GCCACGAAAAGAAGAGAAUTT against Vpreb2 1.08
CGCACUUACCGUGUCCUAUTT against Homer3 0.0495
GGCUUAGGUGUCCGAGAAATT against Wfdc2 -1.01
GGUGGAAGCAAUUUUAAAUTT against Trpc7 0.384
GGCAUCCAUCAACAACAGGTT against Ahsa1 -0.925
GGGCAGAGUGGAGUAUCUGTT against Cbx4 -1.35
GAUAUCACGGUCAUCUGUCTT against Pde6h -0.19
GGGUAUCAACCACUUUUUUTT against Serping1 2
GGUUAUCAGUUGCAUUGUUTT against Gpr37l1 0.809
CACGCAGAUGAUUAAGUUGTT against Olfr1000 1.25
GGUUAAACCCUCUUCUCAUTT against Uhrf2 -0.645
GGACUCAUAUCCUUACAUATT against AI854703 -0.0584
GGUUUUAAGCUUGCUUAUGTT against Ucma 0.4
GCCUGUACAUGACGGAAAGTT against Bag4 0.155
CCAGCUAAACUCUGUAAAATT against Zfp639 -0.113
GGUGUGGGUGACAAGGUUATT against Tymp 0.153
GCCCUAUCUACGAUGAAAATT against Scamp2 -0.197
GGACCUAUGCAGCACUAAATT against Ppp1r11 1.73
GGAUCUUGGAUAAAGUGUGTT against Gpr180 1.73
GGUCCAUUACGUGCGCUUATT against Cage1 -0.00235
CCACUCUAAUGAUGUUUUUTT against Slc46a3 0.411
GGUACUAAAUAAAAGACCGTT against Dsc2 1.15
CCCAUCAAUGCUGUUAAUUTT against Entpd5 0.128
GCUGUCUCGUCAUUUAAGATT against Dym -0.461
CCGCACCAUUCAGCUUUUUTT against Mmgt2 0.446
CCACUAUGUUCUCUGGAUATT against Llgl1 -0.218
GGUCUAGAGCAAUUCCAUATT against Olfr656 1.51
GGUCUUUGAGUUAAACCAUTT against Cdc7 -0.0476
GGGUUACCAGACUAACAAATT against Stfa3 0.763
GGAGGAAAUGAAAACCUUUTT against Cep89 -0.823
CGUGUUUAGGAAAAAUUGUTT against 2510039O18Rik -0.398
GGCAGAACUACUUUUAUAGTT against Cldn17 0.436
GGCCAUUUACAAGAUGGUUTT against Hpca -0.619
GUACGGCAACAUGACCCAGTT against Cd74 0.385
GGGAUCCAUCCUUAUUGUUTT against Ybx2 -0.101
GGGUUAAUGCAGCUCACGUTT against Lrrtm1 0.425
GGAAGUGGCCUUAAAGUAUTT against Arhgef37 -1.67
GCAGUAUGGGACUAUGCUUTT against Cp -0.0969
GGAUGAACCAAGCUACUGCTT against Gba2 -0.541
GGCACAGUUCUGGAAGAUGTT against Qtrt1 -1.02
GUCACUAUUAAGACACUUATT against Nudcd3 0.157
GGAGGAGAGAACAAAAUGUTT against Itgb1bp2 0.839
GGAGCUCAUGGAAAUCUGUTT against Pfpl 0.446

z-score, active:
CCCGGGUCUUUGAUAUCUUTT against Evi5l 2.03
GGAGUGUGAUCAAGUUCAUTT against Eya4 2.16
GCCAUUUGUCCACAAAAUGTT against Ces2g -2.06
GCCAAGCAUUAAGUGAUAATT against Setmar 2.7
GGAAUCUGCUGAGGUUUAUTT against Cidea 4.08
GGACGCAGACAGGACAAAATT against Parp2 2.16
CCAAAGCCUGAAAUGGUGGTT against Cxcr4 -2.36
GCCGGAAUCCUGUGGAAUCTT against Kat14 6.46
GGAACUUCGUCAGUACAUUTT against Setdb1 5.77
GGAGAAAACUUAGAUUACCTT against Ppil4 2.15
GGUUCUGAACCAGCUGGAGTT against Chd3 2.72
GGAACUCCACUUUCUUUUUTT against Ripply3 2.27
GGUAUUCGAAGCAUACAAUTT against Pdha2 3.47
GCCUAACAAUAGUGGAAUUTT against Ms4a13 2.76
CCCGGAAACAACACAUUGCTT against Tyrobp 2.88
GGAAGAAAUGCAGGUGUGGTT against Gab3 -2.15
CGAGCCUCUGUGAUAUCCATT against Cst11 -2.69
GGCAAUUCUGAAGAAACCATT against Ogn -2.23
GGAUGAAAGUCCUGGACAGTT against Gli3 5.97
GGAUCAAGCCGAACAGUUCTT against Pigk 2.34
GCGGGAGAAGCUAAUGAAATT against Ndufs5 2.21
GCAGCUACUACACCAACCATT against Dlx2 -2.46
CGGACAAAGGACGAGUGUUTT against Fn3krp 3.02
GGAACCUCUUGGACAAAGATT against Cpne5 2.17
